Each structure is given as a SMILES string. Screen size: about 94,000 compounds; about 4,000 (4.3%) were called active. Roughly 29% stayed inconclusive and do not appear here. Calls follow the shape of the dose curve; as a rule, active = well fitted inhibition curve with a large enough effect; inconclusive = small, poorly fitted or top-dose-only effect; inactive = no such curve, though single readings can be large or run the other way. The sample as a whole holds a higher share of actives than the screen did.
% is scaled to controls: 0 for no effect and ±100 for the full control effect; potency is read from the fitted curve at half-maximal effect.

This assay in a line: Cytotoxic Profiling in NIH 3T3 Cell Line of Diverse Libraries Using Quantitative High-Throughput Screening. Also: nearly all actives have a fitted effect of over 55% in size. The settings on record: NIH 3T3 viability, CellTiter-Glo ATP luminescence, 48-72 h; series mostly up to 96.7 µM; activity change, negative = cytotoxicity: at the top concentration. The procedure, abridged: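 NIH 3T3 cells at 400 cells/well received 23 nL of compound by pintool and were incubated 48 or 72 h at 37 °C. Viability was read as ATP-coupled CellTiter-Glo luminescence.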
For orientation: In ATP-based viability assays light output follows the ATP content of the culture.
In the case of `CNC(=O)[C@@H](c1ccccc1F)N1CCC[C@H]1C(=O)NCCOC`, the “activity change, negative = cytotoxicity” value is -12.7% [at 174 µM] (inactive).

Consider `CC(C)N(C)Cc1nnnn1CC(=O)NCc1ccc2nonc2c1`, for which the “activity change, negative = cytotoxicity” value is -1.51% (inactive).

Take `O=C(Cn1nc(-c2ccco2)ccc1=O)NC1CCCc2c1[nH]c1c(Cl)cccc21` (stereo not drawn): the “activity change, negative = cytotoxicity” value is -2.22% (inactive).

As to `CC(C)CNC(=O)C1CCCN(c2nccc(Nc3ccccc3F)n2)C1` (stereo not drawn), the Potency was 44.7 µM (active).

As for `Cc1nn(CCC#N)c(C)c1[C@@H]1C=C[C@@H](NS(=O)(=O)c2ccccc2)C1`, the Potency was 25.1 µM (active).

Take `CCCNC(=O)N1CCC(Cn2c(C)cnc2-c2cccnc2)CC1`: the “activity change, negative = cytotoxicity” value is -11.4% (inactive).

`Cn1c(=O)n([C@H]2CCCN(C(=O)C3CC=CC3)C2)c2ncccc21`: the “activity change, negative = cytotoxicity” value is -9.11% (inactive).

Turning to `Cc1ccc(CN2CCOC[C@H]2c2ncc(-c3cccc(F)c3)[nH]2)cc1`, the Potency is 79.4 µM (active).

Consider `C[C@]1(CO)[C@H]2Cc3sc(NC(=O)C4CCC4)nc3[C@@H](CC(=O)N3CCCCC3)[C@]2(C)CC[C@H]1O`, for which the “activity change, negative = cytotoxicity” value was -20.3% (inactive).

In the case of `COc1cccc(CN2CC3(C2)C(=O)N(Cc2ccccc2F)C(=O)[C@@H]2C[C@@H](O)CN23)c1`, the outcome was inactive.

`CCN1CCN(C(=O)C2CCCCN2Cc2ccc(-c3cc(F)ccc3OC)cc2)CC1` (stereo not drawn): the Potency was 35.5 µM (active).

Consider `CC(C)CNC(=O)c1nnn2c1COC(c1ccc(Br)cc1)C2` (stereo not drawn), for which the “activity change, negative = cytotoxicity” value is -19.1% (inactive).

For `CCN1CCN(CCNC(=O)C2Cn3cccc3C(=O)N2Cc2cccnc2)CC1` (stereo not drawn), the “activity change, negative = cytotoxicity” value was -3.23% (inactive).

With `CC1(C)[C@H](Cc2cc(CN3CCCCC3)on2)C[C@@H]1NS(C)(=O)=O`, the “activity change, negative = cytotoxicity” value was -8.6% [at 174 µM] (inactive).

On to `O=C(c1ccccc1Cl)N1CCC(c2nc(-c3cccnn3)no2)CC1`, for which the “activity change, negative = cytotoxicity” value is 3.48% (inactive).

Take `CN(C(=O)c1ccccc1)C1CCc2ccccc21` (stereo not drawn): the “activity change, negative = cytotoxicity” value was -22.7% [at 138 µM] (inactive).

Consider `Cc1cccc(-c2cc(C3CCN(S(=O)(=O)c4cccc(C#N)c4)CC3)[nH]n2)c1`, for which the Potency is 5.01 µM (active).

Regarding `O=C(NCc1nc(-c2cccc(F)c2)c(-c2ccccn2)[nH]1)[C@@H]1CCCN1`, the “activity change, negative = cytotoxicity” value was -3.54% (inactive).

On to `Cc1nc(C(C)C)ncc1C(=O)N1CCN(C)C2(CCNC(=O)CC2)C1` (stereo not drawn), for which the “activity change, negative = cytotoxicity” value is 3.15% (inactive).

With `Cc1noc(C2CC3(CCN(C(=O)c4cccnc4C)CC3)CN2C)n1` (stereo not drawn), the “activity change, negative = cytotoxicity” value was 1.03% (inactive).

With `COc1ccc(-c2cc(C[C@H]3CNCC[C@H]3CC(=O)NCCN(C)C)no2)cc1`, the “activity change, negative = cytotoxicity” value is -24.5% [at 174 µM] (inactive).

For `COc1ccccc1C(=O)NCc1ccnc2[nH]ccc12`, the “activity change, negative = cytotoxicity” value was -20.2% [at 138 µM] (inactive).

As for `Cc1ccncc1C(=O)N1CCC2(CC1)CC(c1ccccc1)C(=O)N2C` (stereo not drawn), the “activity change, negative = cytotoxicity” value is -21.3% (inactive).

Consider `CCc1ccccc1S(=O)(=O)N1CCN(C2(CC)CCN(C(=O)C(C)C)C2)CC1` (stereo not drawn), for which the “activity change, negative = cytotoxicity” value was -24.7% (inactive).

For `COCCNC(=O)c1ccc2nnc(-c3cccc(C(F)(F)F)c3)n2c1`, the “activity change, negative = cytotoxicity” value was -16.9% (inactive).

Take `COCCN1CCOC2(CCN(Cc3ccc(F)cc3F)CC2)C1=O`: the “activity change, negative = cytotoxicity” value was -26.7% [at 138 µM] (inactive).

With `O=C(NCCn1cnc2ccccc2c1=O)C1CC(=O)N(c2n[nH]c3ccccc23)C1` (stereo not drawn), the “activity change, negative = cytotoxicity” value is -4.68% (inactive).

Regarding `O=C(C[C@@H]1O[C@H](CNC(=O)C2CC2)[C@@H](O)[C@H]1O)NCCN1CCOCC1`, the “activity change, negative = cytotoxicity” value is 2.3% [at 174 µM] (inactive).

Turning to `O=C(c1ccc(Cl)cc1)N1CCCC2(CNc3ncccc3[S+](=O)([O-])N2)C1` (stereo not drawn), the “activity change, negative = cytotoxicity” value is -20% (inactive).

As to `CCOc1ncccc1CNC(=O)c1cc(S(N)(=O)=O)ccc1F`, the “activity change, negative = cytotoxicity” value was -29.4% (inactive).

As to `CN(Cc1ccccc1)Cc1cc(CC2(NCc3ccc(CO)o3)COC2)no1`, the “activity change, negative = cytotoxicity” value is -19.5% [at 174 µM] (inactive).

As for `O=C(C1CCN(Cc2ccccc2-c2cccnc2)CC1)N1CCN(Cc2ccccc2)CC1`, the result was inactive.

Regarding `O=C(CN1C(=O)C(c2ccccc2)=NC12CCCC2)Nc1ccc2c(c1)OCCO2`, the “activity change, negative = cytotoxicity” value is -12.9% (inactive).

Take `O=C(c1ccc(Cl)cc1)N1CCCN(CCn2nc3n(c2=O)CCCC3)CC1`: the “activity change, negative = cytotoxicity” value is -29.3% (inactive).

For `CC1(CCCCc2ccccc2)COc2ccc(C(=O)N3CC[S+](=O)([O-])CC3)cc2N1` (stereo not drawn), the result was inactive.

Regarding `CC(C)NC(=O)NC1CCCN(c2ccc3nnc(C4CC4)n3n2)C1` (stereo not drawn), the “activity change, negative = cytotoxicity” value was 2.65% [at 138 µM] (inactive).

As to `Cn1cnnc1CC1CCCN(C(=O)c2ccsc2)C1` (stereo not drawn), the “activity change, negative = cytotoxicity” value was -9.22% (inactive).

With `COc1cccc(NC(=O)Cn2c(-c3ccccc3)nc(C)cc2=O)c1`, the “activity change, negative = cytotoxicity” value was -26.4% (inactive).

Consider `CCCn1ncc(C(=O)NCC2(O)CCCNC2)c1C` (stereo not drawn), for which the “activity change, negative = cytotoxicity” value was 3.08% (inactive).

For the compound `CN(C)C(=O)c1ccc2oc(-c3ccnc(Cl)c3)nc2c1`, the Potency is 28.2 µM (active).

On to `CC(C)(C)c1coc([C@@H]2COCCN2Cc2ccc(F)cc2)n1`, for which the “activity change, negative = cytotoxicity” value is -18.2% [at 138 µM] (inactive).

Turning to `CC(C)NC(=O)N1CCN(CCCn2nc3n(c2=O)CCCC3)CC1`, the “activity change, negative = cytotoxicity” value is -16.3% (inactive).

For the compound `Cn1cc(CN2CC[C@H](c3nnc(-c4cccnc4)o3)C2)c2ccccc21`, the “activity change, negative = cytotoxicity” value is -9.9% [at 138 µM] (inactive).

The values above are taken from PubChem BioAssay AID1345082 (National Center for Advancing Translational Sciences (NCATS), 2018).
